# In the library only some 6.5% were active in any assay of this set; here they are far more common.
# FMDV inh: foot and mouth disease virus antiviral activity; FMDV antiviral cell-based qHTS; Potency, µM (series often up to 57.9 µM), for the others: at the top dose activity change, negative = inhibition, usual class: inhibitors; 1.2% of 410,000 active; AID 1159524; calls by dose curve; tested in HEK293T cells; further: read-out not given here; potency means the concentration at half of the fitted maximal effect; nearly all actives have a fitted effect of over 45% in size
# VACV mCherry inh: vaccinia inhibition (mCherry reporter). Vaccinia virus mCherry reporter infection, fluorescence. Potency, µM (series often up to 36.5 µM), for the others: at the highest dose activity change, negative = inhibition, usual class: inhibitors. 0.63% of 310,000 active. AID 720579; calls by dose curve; tested in A549 cells; further: potency means the concentration at half of the fitted maximal effect; nearly all actives have a fitted effect of over 35% in size
# Lassa entry inh: blocks Lassa virus binding to or entry into cells; 1.2% of 300,000 active; Potency, µM (highest dose often 37.9 µM), inactives show top-dose activity change, negative = inhibition, actives largely listed as inhibitors; AID 540256; Lassa virus pseudotype entry inhibition, cell reporter; calls by dose curve; tested in HEK293 cells; further: potency means the concentration at half of the fitted maximal effect; nearly all actives have a fitted effect of over 50% in size
# HCMV inh: inhibitors of human cytomegalovirus; 4.5% of 410,000 active; AID 1259415; activity change, negative = inhibition, % at 57.5 µM; HFF cells, HCMV-luciferase reporter, 72 h; hits give low values; in the data active means activity change below about -60%; inconclusive means no clear call, values can overlap the other calls; inactive means above about -39%
#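 Inhibition of viral replication was scored as loss of reporter luminescence in HFFs infected with HCMV-luciferase (MOI 1 PFU/cell) for 72 h; compounds tested at 2 doses, normalized to buffer and Salinomycin controls.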
# Marburg entry inh: inhibitors of Marburg virus binding or cell entry; Marburg virus pseudotyped entry inhibition, cell reporter; Potency, µM (titrated, usually from 37.8 µM), without a hit: top-dose activity change, negative = inhibition, most hits filed as inhibitors; 1.8% of 300,000 active; AID 540276; calls by dose curve; tested in HEK293 cells; further: potency means the concentration at half of the fitted maximal effect
# Vaccinia Venus: vaccinia inhibition (Venus reporter); Vaccinia virus Venus reporter expression, fluorescence; Potency, µM (series often up to 36.5 µM), for inactives: at the highest dose activity change, negative = inhibition, hits mostly inhibitors; 0.46% of 330,000 active; calls by dose curve; tested in A549 cells; further: potency means the concentration at half of the fitted maximal effect; nearly all actives have a fitted effect of over 30% in size
# Starred values were filed as active, the others as inactive; i = inactive; ? = inconclusive; / = no result shown; ! = a repeat was not active; [ ] = remark or other dose. On the % scale 0 is the no-effect control and ±100 the full control effect.
SMILES,FMDV inh,VACV mCherry inh,Lassa entry inh,HCMV inh,Marburg entry inh,Vaccinia Venus
O=c1[nH]nc(SCCS(=O)(=O)c2ccc(F)cc2)n1-c1ccccc1,?,1.3µM*,-24%,-79*,-25%,2.2µM*
CCCN(CCC)S(=O)(=O)c1ccc(C(=O)N2CCn3c4c(c5cc(C)ccc53)CCCC42)cc1 (stereo unspecified),-11%,2%,7%[46.1 µM],-16,-22%[46.1 µM],-5%
C[C@H](CO)N1C[C@H](C)[C@@H](CN(C)S(=O)(=O)c2cccs2)Oc2ccc(NC(=O)Nc3ccccc3)cc2C1=O,-20%,-8%,/,-65*,/,-13%
CCN(CC)CCCN1C(=O)CSC1c1ccc([N+](=O)[O-])cc1 (stereo unspecified),-3%,/,/,-102*,/,/
CC1CCCC(C)N1CC(O)COCc1ccccc1 (stereo unspecified),-14%,-17%,-29%[46.1 µM],?,6.3µM*,-17%
COc1ccc2c(c1)[C@@]1(OCCC=C[C@@H]1C)C(=O)N2CC1CC1,/,/,/,/,-7%[14.2 µM],/
CCOCCN1CCN(C2c3ccccc3CSc3ccccc32)CC1 (stereo unspecified),-24%,-22%,?,?,13µM*,-16%
O=C1/C(=C\c2cccc(O)c2O)SC(=S)N1Cc1ccccc1,?,-15%,?,3,?,34%
CCCCn1c(N)c(N(CCC(C)C)C(=O)COC(=O)Cc2ccc(Cl)cc2)c(=O)[nH]c1=O,-28%,-9%,?,-10,13µM*,-11%
CCOC(=O)N1C(=O)[C@](c2ccc(Cl)cc2)(C(C)C)N1C(=O)OCC,28µM*,10µM*,/,-90*,/,?
COc1ccc(/C=C/c2cc(OC)c(OC)cc2CC[N+](C)(C)C)cc1,-13%,/,/,/,/,/
Fc1ccc(-c2cn(-c3ccccc3)c3[n+]2CCS3)cc1,-20%,i,-27%[46.1 µM],-25,2%[46.1 µM],-3%
CCOc1ccc(C(=O)Nc2ccc3nc(SCCOc4ccccc4)sc3c2)cc1,?,?,-8%[46.1 µM],6,8%[46.1 µM],?
COc1cccc(-c2cc(C(=O)Nc3ccc(N(C)C(C)=O)cc3)c3cc(Br)ccc3n2)c1,?,/,/,-97*,/,/
CCN1C(=C(C#N)C#N)C=Cc2cc(C)ccc21,6%,i,7%[46.1 µM],-21,-17%[46.1 µM],-9%
CCOc1ccc(CNC(=O)CCCn2nc(CC)n3c(cc4occc43)c2=O)cc1,-11%,/,/,-60*,/,/
Cc1ccc(-c2cc(NC(=O)COc3c(C)cc(C)cc3C)on2)cc1,-20%,-13%,25%[46.1 µM],54,22%[46.1 µM],-12%
CCOc1ccc(C2CC(=O)c3c([nH]c(C(=O)OC4CCC(C)CC4)c3C)C2)cc1 (stereo unspecified),-18%,-5%,-5%[46.1 µM],1,2%[46.1 µM],-6%
Cc1cc(C)nc(N2CCC(C(=O)NCc3ccco3)CC2)n1,-13%,/,-6%,-17,0%,/
COc1ccc2ccccc2c1CN1CCC2(CCC(CNC(=O)c3ccccc3)O2)CC1 (stereo unspecified),-18%,i,/,/,/,-9%
CN(C)CC[C@@H](c1ccc(Cl)cc1)c1ccccn1,-22%,-20%,1%,?,5.6µM*!,-13%
CNc1ccc(/C=C2\C=Cc3ccccc32)cc1Cl,/,-23%,/,/,/,-15%
Cc1cc(N/N=C/c2ccccc2)nc(NCc2ccccc2)n1,-7%,10µM*,?,-8,?,?
COc1cc(C(CC(=O)Nc2ccc(Br)cn2)N2Cc3ccccc3C2=O)cc(OC)c1OC (stereo unspecified),15%,-11%,-4%[46.1 µM],29,/,-6%
CC1CCCC(C)N1CCCNC(=O)c1ccc2c(c1)NC(=O)c1ccccc1S2 (stereo unspecified),-8%,-15%,-6%[46.1 µM],-29,?,-27%
SMILES,FMDV inh,VACV mCherry inh,Lassa entry inh,HCMV inh,Marburg entry inh,Vaccinia Venus
O=C(Nc1ccc(F)c(Cl)c1)c1csc([C@H]2C[C@H](O)[C@@H](CO)O2)n1,10%,-13%,/,12,/,-14%
COc1ccccc1NC(=O)C1CCN(S(=O)(=O)c2ccc3c(c2)CC(C)N3C(C)=O)CC1 (stereo unspecified),-14%,i,12%[46.1 µM],-18,-2%[46.1 µM],-10%
NC(=O)c1c(NC(=O)c2noc3c2CCCC3)sc2c1CCCC2,23%,i[7.34 µM],?,80,?,-16%[7.34 µM]
Cc1onc(-c2c(F)cccc2Cl)c1C(=O)O/N=C(\N)c1ccc([N+](=O)[O-])o1,49%,?,-1%,-62*,-2%[46.1 µM],?
COc1cccc(Nc2ncc3nc(-c4cn(C)c5ccccc45)c(=O)n(CCC#N)c3n2)c1,-28%,/,/,/,/,/
Cn1c(=O)c2c(nc(N3CCN(c4ccccn4)CC3)n2Cc2ccccc2Cl)n(C)c1=O,7%,/,21µM*,-1,?,/
COc1cc(/C=C/c2cc(C(F)(F)F)[nH]c(=O)n2)cc(OC)c1OC,?,?,?,-97*,?,?
Cc1ccc(NCC(=O)N=Nc2c(O)[nH]c3ccc([N+](=O)[O-])cc23)cc1,17%,i,-20%,0,-2%,-1%
COc1cc2ccccc2cc1C(=O)N(CCN(C)C)c1nc2ccc(C)cc2s1,-15%,-5%,?,-8,4.5µM*,-25%
CN1C2CCC1/C(=C\c1ccccc1)C(=O)/C2=C\c1ccccc1,?,/,?,-66*,15µM*,/
CCOC(=O)c1ccc(NC(=S)N2CCN(C)CC2)cc1,27%,-4%,-22%,-10,18%,-11%
COc1ccc(-c2cc(=O)oc3cc(OC(=O)C4CCCCC4)c(Cl)cc23)cc1,-23%,/,4%,-91*,-12%,/
CCOC(=O)c1sc(NC(=O)CSc2n[nH]c(-c3ccccc3)n2)c(C#N)c1C,0%,?,-13%,-32,?,?
Cc1ccc2nc(Nc3nc(-c4ccccc4)cc(=O)[nH]3)nc(C)c2c1,0%,/,-10%,-67*,?,?
COc1ccc(OC[C@@H](O)CNC(=O)c2cccc3c2C(=O)c2ccc(-c4ccc(F)cc4OCc4ccccc4)cc2S3(=O)=O)cc1,-19%,?,/,/,/,?
COc1ccc(S(=O)(=O)N(C)C[C@H]2Oc3c(NC(=O)Nc4ccc(C(F)(F)F)cc4)cccc3C(=O)N([C@H](C)CO)C[C@@H]2C)cc1,?,?,/,/,/,10µM*
COc1cc(SC)ccc1C(=O)Nc1ccon1,53%,/,?,-107*,12%,/
Cc1cc(C)cc(-c2nnc(SCC(=O)N3CCN(C(=O)c4ccco4)CC3)o2)c1,?,8.9µM*,-23%,-10,5%,?
C[C@@H]1CN([C@H](C)CO)C(=O)c2cc(NC(=O)Nc3ccc(C(F)(F)F)cc3)ccc2O[C@H]1CN(C)S(=O)(=O)c1cccs1,-21%,-11%,/,-19,/,?
CCOC(=O)c1ccc(NC(=O)c2ccc3c(c2)C(=O)N(Cc2cccnc2)C3=O)cc1,18µM*,/,/,11,/,/
CCN(CC)c1ccc(N=Cc2c(O)n(CCc3ccc(OC)c(OC)c3)c(=O)[nH]c2=O)cc1,6.3µM*,-14%,?,31,2.8µM*,-7%
O=C(NC1CCCCC1)C(c1cccnc1)N(C(=O)CCl)c1ccccc1Cl (stereo unspecified),-13%,?,?,-103*,?,10µM*

# Assay outcomes: PubChem BioAssay, National Center for Advancing Translational Sciences (NCATS)
